# This is part of a sample that, as a whole, favours compounds with a hit. Of some 83,000 tested, about 20% had one in any assay.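 Step 1: grow cells in 96-well plates. Step 2: add test compound at a single concentration. Step 3: incubate 48 h. Step 4: record percent growth.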 A number with no mark means an inactive call. Active and inactive are the calls of the source. Rule for the calls: active = growth percent below 10; inactive = the rest.
# Experiments:
# Assay in all cases: NCI-60 one-dose screen, 48 h (100 = growth as untreated, 0 = no growth, -100 = all killed)
# DU-145 prostate = settings: 10 µM
# K-562 leukemia = settings: 10 µM
# MALME-3M melanoma = settings: 10 µM
# MDA-MB-231 breast = settings: 10 µM
# SF-268 CNS = settings: 10 µM
# SF-295 CNS = settings: 10 µM
# SF-539 CNS = settings: 10 µM
# M14 melanoma = settings: 10 µM
# HCT-15 colon = settings: 10 µM
# HT29 colon = settings: 10 µM
# SNB-75 CNS = settings: 10 µM
# SNB-19 CNS = settings: 10 µM
# U251 CNS = settings: 10 µM
# PC-3 prostate = settings: 10 µM
# SK-MEL-5 melanoma = settings: 10 µM
# UACC-62 melanoma = settings: 10 µM unless noted
# LOX IMVI melanoma = settings: 10 µM
# SK-MEL-28 melanoma = settings: 10 µM
# RXF 393 renal = settings: 10 µM
# UACC-257 melanoma = settings: 10 µM
Structure (SMILES),growth (DU-145 prostate) [%],growth (K-562 leukemia) [%],growth (MALME-3M melanoma) [%],growth (MDA-MB-231 breast) [%],growth (SF-268 CNS) [%],growth (SF-295 CNS),growth (SF-539 CNS) [%],growth (M14 melanoma) [%],growth (HCT-15 colon) [%],growth (HT29 colon) [%],growth (SNB-75 CNS) [%],growth (SNB-19 CNS) [%],growth (U251 CNS) [%],growth (PC-3 prostate),growth (SK-MEL-5 melanoma) [%],growth (UACC-62 melanoma) [%],growth (LOX IMVI melanoma) [%],growth (SK-MEL-28 melanoma) [%],growth (RXF 393 renal) [%],growth (UACC-257 melanoma) [%]
COc1cc2c(cc1OC)[C@H](C(=O)O)[C@@H](c1ccc(OC(C)C)c(OC)c1)N(C)C2=O,114,99.6,94.8,104,116,94.5%,94.4,104,101,105,90.4,94.8,97.3,90%,102,89.6,94.7,116,,
Cc1cc2nc(CC(=O)c3cccc([N+](=O)[O-])c3)c(=O)[nH]c2cc1C,100,73.7,98.5,,98.1,75.4%,88.2,81.4,77,68.2,96.1,,95.1,68%,97.9,65,72.8,97.7,107,97
O=C(O)c1ccc(S(=O)(=O)O)cc1,133,114,97.2,107,123,107%,97.9,117,102,107,94.9,106,103,88.2%,110,102,97.3,109,,
CN(C)CCC(=O)c1ccc(O)cc1,104,104,108,,95.5,106%,104,104,104,105,93.7,,100,106%,99.9,,97.2,110,112,105
c1ccc(Cc2ccccc2)cc1,103,119,96,105,107,110%,93.5,112,99,118,98.9,104,103,82.8%,116,103,99.5,112,,
Cc1cc(NC(=O)CSCC(=O)O)no1,112,117,96.8,,114,94.2%,96.4,99.6,96.7,98.5,102,,,98.6%,101,94.7,103,108,103,95.4
OC1CCCc2ccccc21 (configuration not stated),114,97.9,78.8,117,116,93.2%,96.4,113,,101,88,90.8,108,103%,111,100,104,120,,
C=CCNc1nnc(C)s1,118,106,106,102,119,115%,99.9,103,104,116,102,109,107,89.6%,107,97.1,97.8,104,,
O=C1NC(=O)C2C(=O)NC(=O)C1C21CCc2ccccc21 (configuration not stated),115,98.2,102,,111,102%,93.7,103,105,123,124,,106,90.1%,96.3,83.6,102,113,99.3,107
Nc1nc2c(c(-c3nc(N)nc4c3CCc3ccccc3-4)n1)CCc1ccccc1-2,107,99.2,85.3,,103,99.5%,93.1,105,104,112,98.8,,114,86.9%,99.3,94.6,98.3,,115,109
COc1ccc2c(c1)CCc1c-2n[nH]c1-c1[nH]nc2c1CCc1cc(OC)ccc1-2,86.2,20.8,46.6,,86.2,29.6%,31.8,36.1,35.6,52.3,29.3,,54.2,50.4%,37.2,25.8,43.8,,54.3,82.5
CCCCNC(=O)C(=O)NCCCC,103,108,95.4,,97.9,102%,101,104,105,,116,,114,,100,92.6,102,112,107,105
COc1ccc(-c2cc(-c3cc(-c4ccc(OC)cc4)nc(N)n3)nc(N)n2)cc1,102,98.9,91.2,,102,96.2%,98.1,104,103,105,91.4,,101,96.5%,97.1,91.4,95,103,101,99.4
c1csc(-c2cc(-c3cc(-c4cccs4)[nH]n3)n[nH]2)c1,106,84.7,88.3,,107,96.8%,93.8,96.9,98.9,106,128,,106,87.3%,99.2,84.4,87.2,105,112,109
CCS(=O)(=O)c1cc(=O)[nH]c(=O)[nH]1,109,128,56.9,101,105,122%,111,87.1,,101,82.4,102,,124%,93.2,,101,98.9,,44.4
O=C1C=CC2=C3c4cc(O)c(O)cc4CC3(O)COC2=C1O (configuration not stated),119,108,124,99.1,107,107%,90,102,105,100,88,104,105,93.7%,138,98.1,99.2,119,,
O=C(N/N=C\c1cc(Br)cc(Br)c1O)N/N=C/c1cc(Br)cc(Br)c1O,75.2,22.9,70.2,72,51.1,6.45% (active),35.5,55.2,33.6,,49,68.2,46.1,-1.34% (active),45.3,39,50.5,81.9,,
CSc1[nH]c(=O)ncc1F,106,111,97.8,,,97.4%,95.7,103,100,112,102,,100,96.5%,101,92.8,95.8,,105,72.8
